Laboratory results reported in PubChem BioAssay (NCATS).
Records with an inconclusive call do not appear. Calls of active or inactive are those of the source. Unless noted, the call rests on the fitted dose curve.

Columns and labels:
[1] = qHTS for Inhibitors of the Functional Ribonucleoprotein Complex (vRNP) of Lassa (LASV) Arenavirus: LASV Primary Screen - GLuc reporter signal (AID 1347082; calls by dose curve; tested in HEK293 reporter line; further: nearly all actives have a fitted effect of over 60% in size; on activity change, negative = inhibition: series mostly up to about 57 µM)
[2] = qHTS for Inhibitors of the Functional Ribonucleoprotein Complex (vRNP) of Lassa (LASV) Arenavirus: Viability assay - alamar blue signal for LASV Primary Screen (AID 1347083; calls by dose curve; tested in HEK293 reporter line; further: nearly all actives have a fitted effect of over 80% in size; on activity change, negative = reduced viability: series mostly up to about 57 µM)
[3] = qHTS for Inhibitors of the Functional Ribonucleoprotein Complex (vRNP) of Lymphocytic Choriomeningitis Arenaviruses (LCMV): Viability assay - alamar blue signal for LCMV Primary Screen (AID 1347085; calls by dose curve; tested in HEK293 reporter line; further: nearly all actives have a fitted effect of over 80% in size; on activity change, negative = lower viability: series mostly up to about 57 µM)
[4] = molecular target: Nucleoprotein (Lymphocytic choriomeningitis virus (strain Armstrong)) (UniProt P09992); assay: qHTS for Inhibitors of the Functional Ribonucleoprotein Complex (vRNP) of Lymphocytic Choriomeningitis Arenaviruses (LCMV): LCMV Primary Screen - GLuc reporter signal (AID 1347086); further: nearly all actives have a fitted effect of over 70% in size; on activity change, negative = inhibition: series mostly up to about 57 µM
Chain of Nucleoprotein (Lymphocytic choriomeningitis virus (strain Armstrong)) (P09992 whole entry, looked up): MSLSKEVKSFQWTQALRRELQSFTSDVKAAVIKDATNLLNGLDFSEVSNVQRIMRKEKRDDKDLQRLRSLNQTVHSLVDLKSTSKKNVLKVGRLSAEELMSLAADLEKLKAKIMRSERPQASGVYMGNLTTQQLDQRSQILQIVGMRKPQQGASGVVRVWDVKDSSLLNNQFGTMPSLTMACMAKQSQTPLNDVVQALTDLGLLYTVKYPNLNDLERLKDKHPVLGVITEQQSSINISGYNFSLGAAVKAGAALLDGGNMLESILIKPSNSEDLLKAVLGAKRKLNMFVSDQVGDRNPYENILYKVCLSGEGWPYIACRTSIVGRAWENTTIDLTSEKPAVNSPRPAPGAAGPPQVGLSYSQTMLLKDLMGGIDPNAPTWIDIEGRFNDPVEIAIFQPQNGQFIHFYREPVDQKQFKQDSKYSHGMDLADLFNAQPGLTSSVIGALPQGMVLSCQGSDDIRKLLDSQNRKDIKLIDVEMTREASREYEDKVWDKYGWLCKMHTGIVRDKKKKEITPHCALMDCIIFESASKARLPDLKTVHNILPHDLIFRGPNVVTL
On the % scale 0 is the no-effect control and ±100 the full control effect; potency means the concentration at half of the fitted maximal effect.

O=c1c2c(O)cc(O)cc2oc2c(O)ccc(O[C@H]3O[C@@H](CO)[C@H](O)[C@@H](O)[C@@H]3O)c12
inactive: Potency [1] | Potency [2] | Potency [3] | Potency [4]

O=c1c(O)c(-c2cc(O)c(O)c(O)c2)oc2cc(O)ccc12
inactive: Potency [1] | Potency [2] | Potency [3] | Potency [4]

COC(=O)C1=CO[C@@H](O[C@@H]2O[C@H](CO)[C@@H](O)[C@H](O)[C@H]2O)C2C1CC(O)O[C@H]2C (stereo partly specified)
inactive: Potency [1] | Potency [2] | Potency [3] | Potency [4]

C=CC[C@]12C[C@@H](OC)C(=O)C=C1O[C@@H](c1ccc(OC)c(OC)c1)[C@H]2C
inactive: Potency [1] | Potency [2] | Potency [3] | Potency [4]

CCCCCCCCC(=O)OCC
inactive: Potency [1] | Potency [2] | Potency [3] | Potency [4]

C=CC(=O)CCCCC
inactive: Potency [1] | Potency [2] | Potency [3] | Potency [4]

Nc1nc(=O)n([C@H]2CSC(CO)O2)cc1F (stereo partly specified)
inactive: Potency [1] | Potency [2] | Potency [3] | Potency [4]

CCOC(=O)[C@H](CCc1ccccc1)N[C@@H](C)C(=O)N1[C@@H](C(=O)O)C[C@H]2CCC[C@@H]21
inactive: Potency [1] | Potency [2] | Potency [3] | Potency [4]

CCCC1CCCC(=O)O1 (stereo unspecified)
inactive: Potency [1] | Potency [2] | Potency [3] | Potency [4]

O=c1cc(-c2ccccc2)oc2cc(O)ccc12
inactive: Potency [1] | Potency [2] | Potency [3] | Potency [4]

CC1=CCC(C(C)C)C=C1 (stereo unspecified)
inactive: Potency [1] | Potency [2] | Potency [3] | Potency [4]

CC1(C)C[C@H]2C3=CCC4[C@@]5(C)CC[C@H](O)[C@](C)(CO)C5CC[C@@]4(C)[C@]3(C)C[C@@H](O)[C@@]2(CO)[C@@H](O)[C@@H]1O (stereo partly specified)
inactive: Potency [1] | Potency [2] | Potency [3] | Potency [4]

O=C(NC[C@H](O)c1ccccc1)c1ccccc1
inactive: Potency [1] | Potency [2] | Potency [3] | Potency [4]

Cc1cc(Nc2nc(N[C@@H](C)c3ccc(F)cc3)c(C#N)cc2F)n[nH]1
inactive: Potency [1] | Potency [4]
active: Potency [2] 4.85 µM | Potency [3] 10.9 µM

Cn1c(=O)c2nncnc2n(C)c1=O
inactive: Potency [1] | Potency [2] | Potency [3] | Potency [4]

CCOC(=O)c1c(C)nc(C)c(C(=O)OCC)c1-c1ccccc1
inactive: Potency [1] | Potency [2] | Potency [3] | Potency [4]

COc1cc2oc(=O)ccc2c(OC)c1CC(O)C(C)(C)O (stereo unspecified)
inactive: Potency [1] | Potency [2] | Potency [3] | Potency [4]

C=C(C)[C@@H](O)COc1c2ccoc2cc2oc(=O)ccc12
inactive: Potency [1] | Potency [2] | Potency [3] | Potency [4]

COc1c2c(c3c(c1OC)c(=O)c1ccccc1n3C)OCO2
inactive: Potency [1] | Potency [2] | Potency [3] | Potency [4]

COc1ccc(C=CC(=O)Nc2ccccc2C(=O)O)cc1OC
inactive: Potency [1] | Potency [2] | Potency [3] | Potency [4]

CC(C)COC(=O)c1ccccc1
inactive: Potency [1] | Potency [2] | Potency [3] | Potency [4]

C#C[C@]1(O)CC[C@H]2[C@@H]3CCC4=Cc5oncc5CC4(C)[C@H]3CCC21C (stereo partly specified)
inactive: Potency [1] | Potency [2] | Potency [3] | Potency [4]

COC1C(O)C(O)C(O)C(O)C1O (stereo unspecified)
inactive: Potency [1] | Potency [2] | Potency [3] | Potency [4]

O=C(c1ccc(F)cc1)N1CCC[C@H](c2nc(-c3ccc(F)cc3)no2)C1
inactive: Potency [1] | Potency [2] | Potency [3] | Potency [4]

C=C(CC[C@]12OC(C(=O)O)C(O)(C(=O)O)C(C(=O)O)(O1)C(OC(=O)/C=C/[C@@H](C)C[C@@H](C)CC)C2O)[C@@H](OC(C)=O)[C@H](C)Cc1ccccc1 (stereo partly specified)
inactive: Potency [1] | Potency [2] | Potency [3] | Potency [4]

COc1ccc2c(c1)CC1c3c(cc4c(c3-2)OCO4)CC[N+]1(C)[O-] (stereo unspecified)
inactive: Potency [1] | Potency [2] | Potency [3] | Potency [4]

COc1c2c(c(CCC(=O)O)c3c1C=CC(C)(C)O3)OC(C)(C)C=C2
inactive: Potency [1] | Potency [2] | Potency [3] | Potency [4]

COc1cc(O)c(C(C)=O)c2c1C=CC(C)(C)O2
inactive: Potency [1] | Potency [2] | Potency [3] | Potency [4]

CCCCC/C=C\C[C@@H]1O[C@H]1/C=C/C(O)C/C=C\CCCC(=O)O (stereo partly specified)
inactive: activity change, negative = inhibition [1] -3.16% [at 0.757 µM] | activity change, negative = reduced viability [2] 11.9% [at 0.757 µM] | activity change, negative = lower viability [3] 4.17% [at 0.757 µM] | activity change, negative = inhibition [4] 7.04% [at 0.757 µM]

C[C@H](NCc1ccc2c(c1)nc(NC(=O)c1ccc(-c3cn[nH]c3)s1)n2CCc1ccccc1)C(C)(C)C
active: Potency [1] 10.9 µM | Potency [2] 6.11 µM | Potency [3] 12.2 µM | Potency [4] 17.2 µM

O=c1ccc2ccc(O[C@@H]3O[C@H](CO[C@@H]4OC[C@](O)(CO)[C@H]4O)[C@@H](O)[C@H](O)[C@H]3O)cc2o1
inactive: Potency [1] | Potency [2] | Potency [3] | Potency [4]

CC1=C(O)C(=O)OC1C (stereo unspecified)
inactive: Potency [1] | Potency [2] | Potency [3] | Potency [4]

C/C=C(/C)C(=O)O[C@H]1CC(C)=CC(=O)[C@@]2(C)CC[C@@](O)(C(C)C)[C@H]12
inactive: Potency [1] | Potency [2] | Potency [3] | Potency [4]

O=c1c2ccccc2nc2n1CCC2
inactive: Potency [1] | Potency [2] | Potency [3] | Potency [4]

C[C@@H]1C[C@H]2[C@@H]3C[C@H](F)C4=CC(=O)C=C[C@@]4(C)[C@]3(F)[C@H](O)C[C@]2(C)[C@@]1(O)C(=O)CO
inactive: Potency [1] | Potency [2] | Potency [3] | Potency [4]

CC/C=C\C[C@H](O)/C=C/C=C\C/C=C\C/C=C\CCCC(=O)O
inactive: activity change, negative = inhibition [1] -0.193% [at 0.757 µM] | activity change, negative = reduced viability [2] 19.4% [at 0.757 µM] | activity change, negative = lower viability [3] 7.46% [at 0.757 µM] | activity change, negative = inhibition [4] 12.1% [at 0.757 µM]

CC(C)C(=O)COc1c2occc2cc2ccc(=O)oc12
inactive: Potency [1] | Potency [2] | Potency [3] | Potency [4]

C=C1C(=O)O[C@H]2C[C@]3(C)C([C@@H](OC(=O)/C(C)=C/C)[C@H]12)[C@](C)(O)CC[C@H]3O (stereo partly specified)
inactive: Potency [1] | Potency [2] | Potency [3] | Potency [4]

CCCCCCCCC=O
inactive: Potency [1] | Potency [2] | Potency [3] | Potency [4]
